Active and inactive are the calls of the source. The rule behind the calls is not given here.
target: Pantothenate synthetase (Mycobacterium tuberculosis (strain ATCC 25618 / H37Rv)) (UniProt P9WIL5); experiment: Recombinant Mtb pantothenate synthetase (PanC) inhibitors, coupled enzyme, confirmatory (AID 375); conditions: coupled enzyme assay; at 10 µM, active compounds read high;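 note: 0% = full reaction with vehicle and 100% = no enzyme background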
Sequence (P9WIL5 whole entry, looked up): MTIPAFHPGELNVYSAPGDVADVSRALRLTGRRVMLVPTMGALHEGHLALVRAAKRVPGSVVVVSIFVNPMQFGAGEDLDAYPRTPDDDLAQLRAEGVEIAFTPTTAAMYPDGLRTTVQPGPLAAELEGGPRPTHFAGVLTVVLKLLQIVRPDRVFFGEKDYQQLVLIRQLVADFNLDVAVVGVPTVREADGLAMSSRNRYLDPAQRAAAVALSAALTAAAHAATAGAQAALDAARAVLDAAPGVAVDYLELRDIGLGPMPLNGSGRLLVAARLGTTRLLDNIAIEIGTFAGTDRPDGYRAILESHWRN

Compound	inhibition
COCCNC(=O)C(c1ccc(C)o1)N(C(=O)c1snc(C(N)=O)c1N)c1ccc(C)cc1 (stereo not given)	4% (inactive)
Cc1ccccc1Nc1nc(N)nc(CSCc2c(C)noc2C)n1	0% (inactive)
COc1cc2c(cc1OC)C(/C(C#N)=N\O)=NC(C)(C)C2	2% (inactive)
Cc1ccc(-c2cc(C(F)F)nc(NCC3CCCO3)n2)cc1 (stereo not given)	3% (inactive)
COc1ccc(CC(=O)NCc2ccccc2)cc1S(=O)(=O)N1CCOCC1	0% (inactive)
CSc1cccc(NC(=O)C2CCCN2S(=O)(=O)c2ccc3c(c2)CCC(=O)N3)c1 (stereo not given)	0% (inactive)
COc1ccc(CNc2nc3nc(C)cc(C)n3n2)cc1OC	1% (inactive)
O=S(=O)(c1cccc2c(S(=O)(=O)N3CCCC3)cccc12)N1CCCC1	0% (inactive)
COc1nc(C)ccc1-c1noc(-c2ccncc2)n1	2% (inactive)
CCOc1ccccc1NC(=O)CN(C)S(=O)(=O)c1cccc2nsnc12	11% (inactive)
CCN(CC)c1ccc2cc(-c3nc4ccccc4[nH]3)c(=O)oc2c1	0% (inactive)
O=C1CCCC2=C1C(c1cccs1)n1nc(SCc3ccccc3F)nc1N2 (stereo not given)	0% (inactive)
O=C(C1CCCO1)N1CCN(C(c2ccccc2)c2ccccc2)CC1 (stereo not given)	0% (inactive)
Brc1ccc(-c2csc(/N=C/N3CCOCC3)n2)cc1	3% (inactive)
O=C1OC2(c3ccccc3)C3CCCC2C13	3% (inactive)
O=C(Nc1nccs1)c1ccc(Cl)c(S(=O)(=O)N2CCCCC2)c1	0% (inactive)
O=C1CSC(c2cn(-c3ccccc3)nc2-c2cccs2)N1CC1CCCO1 (stereo not given)	2% (inactive)
CN(CCc1ccccn1)C(=O)CCNC(=O)Cn1cnc2ccccc2c1=O	1% (inactive)
CC(=O)C1=C(C)Nc2ncnn2C1c1cccc(OCc2ccccc2)c1 (stereo not given)	0% (inactive)
CC1(C)CC(=O)C2=C(C1)OC(N)=C(C#N)C2C1CC=CCC1 (stereo not given)	1% (inactive)

Compound	inhibition
CCOC(=O)C1/C(=N\O)CC(C)(O)C(C(=O)OCC)C1c1ccc(N(C)C)cc1 (stereo not given)	0% (inactive)
Cc1c(NC(=O)C(C)OC(=O)COc2cccc3c2OC(C)(C)C3)c(=O)n(-c2ccccc2)n1C (stereo not given)	5% (inactive)
O=C(CC(SCCO)c1ccc2c(c1)OCO2)c1ccco1 (stereo not given)	0% (inactive)
Cc1ccc(Cl)cc1N1CCN(C(=O)C2CCCN(S(=O)(=O)c3cnc[nH]3)C2)CC1 (stereo not given)	0% (inactive)
O=C(Cn1cnc2c(nnn2-c2ccc(F)cc2)c1=O)NCc1ccco1	0% (inactive)
O=C(CNCCC1=CCCCC1)Nc1ccccc1N1CCCCC1	0% (inactive)
COc1cccc(C=Nc2ccc3c(c2)OCCO3)c1O	3% (inactive)
O=C(NCc1ccc2c(c1)OCO2)C1CCC(CNc2c(N3CCCCC3)c(=O)c2=O)CC1 (stereo not given)	0% (inactive)
N#Cc1cnc(SCCc2ccccc2)nc1N	0% (inactive)
Cn1c(SCC(=O)N2CCN(c3cccc(Cl)c3)CC2)nnc1-c1ccncc1	0% (inactive)
OC(COc1ccccc1)CN1C2=NCCCN2c2ccccc21 (stereo not given)	1% (inactive)
CCCc1cc(=O)[nH]c(=S)[nH]1	3% (inactive)
Cc1cc(S(=O)(=O)n2cnc3ccccc32)c(C)cc1Cl	0% (inactive)
CCS(=O)(=O)N1CCC(C(=O)NCCc2ccc(C)cc2)CC1	0% (inactive)
CN(Cc1ccccc1)c1nc2c(c(=O)[nH]c(=O)n2C)n1Cc1ccccc1Cl	3% (inactive)
C#CCN(C)Cc1ccccc1	3% (inactive)
Cc1ccc(C)c(NC(=O)C2CCC(C)(C(=O)O)C2(C)C)c1 (stereo not given)	0% (inactive)
CC(=O)c1ccc(NC(=O)C2CCN(S(=O)(=O)c3cccc4cccnc34)CC2)cc1	4% (inactive)
Cc1ccc(S(=O)(=O)C2(C(=O)Nc3nccs3)CC2)cc1	0% (inactive)
O=C(CSc1nc2ccccc2[nH]1)N1CCCCC1	0% (inactive)

From PubChem BioAssay
